Among the data in the OligoGym collection are sensor-assay potency score (higher = more potent) values, retold here.
Note: reference of the scale not given here.

One test concerns the target MRC1L1. As to the kind of experiment: pooled miR-30 sensor sort-seq; sequence = guide strand. The conditions noted are these: shRNA.
The sequence TTGCTCATGAATCTCTGTGATG came in with a sensor-assay potency score (higher = more potent) of -0.904.

TTCTGAATTGACATCATTCAGC had a sensor-assay potency score (higher = more potent) of -0.303. Same read-out and setting: to TAGAGAGTGATAGCAACCCAGT belongs -0.877; to TTGTTTTCAAACTTGAACGGGA, 0.456; to TATAGTAACAGTGACCATGGAA, 0.0156.

Consider TAACAACACAGTCAGCATCTTC, for which the sensor-assay potency score (higher = more potent) was -0.367. The same measure, in the same setting: to TTTCTCATCTCTGTGAATCTTG belongs 0.274; to TACAGCTTGAAACACAAGCTTG, -1.09; to TAAAGCTACACAATCATTCCGT, 0.804. For the sequence TTGGGTTCGGGAGTCGTCGTGG, the sensor-assay potency score (higher = more potent) came out at 0.34.

The target in the next test is MRFAP1. Described as above. The settings on record: shRNA.
For the sequence ATGAGCATATTGTCCATCTCCC, the sensor-assay potency score (higher = more potent) was -0.693. Still for that read-out and setting: under CTGGATGAGCATATTGTCCATC stands -2.34. The same measure, in the same setting: to TTCGCAATCTCCTTGGCCTTCT belongs -0.202. TCCTCGGCCTTCTCGCACCTCT displayed a sensor-assay potency score (higher = more potent) of -1.7. TCTGGATGAGCATATTGTCCAT: the sensor-assay potency score (higher = more potent) was -0.959.

Regarding TTGATCTGGATGAGCATATTGT, the sensor-assay potency score (higher = more potent) was -0.361.

As for TTGACCAGAATCCATTGGCTGG, the sensor-assay potency score (higher = more potent) was -0.987. Same read-out and setting: to AGCACCTCCACTTCCTCCGGTT belongs -1.22.

As for TCTCCTTGGCCTTCTCCTCGGC, the sensor-assay potency score (higher = more potent) is -0.368. Take TTCTCCTCGGCCTTCTCGCACC: the sensor-assay potency score (higher = more potent) was -1.46. The sequence TATCCGCCGGACCAGCTCCACC displayed a sensor-assay potency score (higher = more potent) of -1.87. On the same count and under the same terms, under TTTGATCTGGATGAGCATATTG stands -1.65.

In a further test the target is MRO. The description is as above. The settings on record: shRNA.
In turn, TATCATTGATGTCCTTTTCTGC showed a sensor-assay potency score (higher = more potent) of -0.559.

Sequence TTTTCTTATACTTTCTCACCTT gave a sensor-assay potency score (higher = more potent) of 0.132. AAGAACTGCAGGATCTCTGGAT returned a sensor-assay potency score (higher = more potent) of 0.374. In turn, TAGTGTTCCTTTGATCTTCTTC had a sensor-assay potency score (higher = more potent) of 0.466.

Sequence TTGTTTTGCAAGCCTTGGCAAC yielded a sensor-assay potency score (higher = more potent) of -1.43. On the same count and under the same terms, to ATACAGTCCATACACCAGCAGG belongs -1.19; to TCATCATCTAATAAAGTCCTGG, -0.176. On to TTTGATCTTCTTCACTCTGGAA, for which the sensor-assay potency score (higher = more potent) is -0.504. Still for that read-out and setting: under TTTGCAAGCCTTGGCAACCTGG stands -1.05; under TTTCTTATACTTTCTCACCTTG, -0.188; under TTGATCTTCTTCACTCTGGAAG, -0.557. Same read-out and setting: to TATACTTTCTCACCTTGTCAGG belongs -0.957.

For a further test, the target named is MRPL14. The description is as above. The settings on record: shRNA.
As for TGAATCGCACTCAGACTCCCAG, the sensor-assay potency score (higher = more potent) was -0.455. In the case of ATTCTTCTTATAGACATGGATG, the sensor-assay potency score (higher = more potent) was -1.46. In turn, TTATAGACATGGATGCAGCGAG yielded a sensor-assay potency score (higher = more potent) of -0.0779. Still for that read-out and setting: to TAGTATCTGGTCGCCCACCTTG belongs -1.26; to TTGATGGCCAGTAGTATCTGGT, -0.918; to TGTTGGAGTCGAATCTGGGGGT, -0.258.
